Measurements as given in PubChem BioAssay.

Experiment: JC-1 mitochondrial potential readout, lung cancer cells – cell-based, A549, JC-1 fluorescence, basal, 24 h, 100 nL, profiling panel (AID 1138);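 also: A549 lung adenocarcinoma cells under basal conditions with no added stimulus; test concentration not given here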
Settings: higher = more signal
In the case of `CC(C)=CCN[C@H](CO)c1ccccc1`, the z-score was -0.989.
`CCCC#C[Si](O[C@H](CC)c1cn(Cc2cccc(Cl)c2)nn1)(C(C)C)C(C)C` gave a z-score of -0.264.
With `C=CCOC(=O)[C@H]1[C@@H]2C(=O)O[C@@H](c3ccccc3)[C@@H](c3ccccc3)N2[C@@H](c2ccc(OCCOC(=O)[C@H]3C[C@H]4C(=O)N[C@@H](CCCCNC(C)=O)C(=O)N4[C@H]3c3cccc(OCCO)c3)cc2)[C@]12C(=O)Nc1ccccc12` the z-score was -0.472.
For `C=C(COC)/C(=C/C[C@@H](OC(=O)c1ccncc1)c1ccc(CO)o1)c1cc(C(=O)OC)ccc1OC`, the z-score was 0.526.
`CC(C)C(=C=CC[C@@H](O)c1ccc(OCCO)cc1)C[C@@H](O)COCc1ccccc1` showed a z-score of 0.922.
In the case of `CCCCCCc1nc(-c2cc(C)c(OC)c(C)c2)cc2c1[Si](C(C)C)(C(C)C)OC2`, the z-score was -0.693.
`COc1cc2c(cc1O)C(C1CC1)N(Cc1sc3ccccc3c1Cl)CC2` (stereo unspecified) gave a z-score of -1.55.
For `COCCOC(=O)N1C(=O)[C@@]2(c3cc(C#CCC(C(=O)OC)C(=O)OC)ccc31)[C@H](C(=O)N1CCN(c3ncccn3)CC1)[C@H]1C(=O)O[C@H](c3ccccc3)[C@H](c3ccccc3)N1[C@@H]2c1ccccc1OCCO`, the z-score was -0.835.
In the case of `C[C@H]1NC(=O)[C@@]23C(=O)N[C@@H](Cc4ccccc4)C2[C@H](C)[C@@]2(C)O[C@H]2C3/C=C/C/C=C\CNC(=O)[C@@H]2CCCN2C1=O` (stereo partly specified), the z-score was 0.419.
In the case of `CCOC(=O)C[C@H]1[C@H](OC(=O)c2ccc(C(=O)c3ccccc3)cc2)[C@@H](NC(=O)c2ccc3ccccc3n2)c2cc(OCCCO)ccc2N1C(=O)c1ccccc1`, the z-score was 0.332.
`CCCC[C@@H]1C[C@H]1[C@@H](NC(=O)c1cccs1)c1ccc(-c2ccccc2)cc1` gave a z-score of 0.319.
`COC(=O)[C@@]1(Cc2ccc(OC)cc2)[C@H]2c3cc(C(=O)N4CCCC4)n(Cc4ccc(O)c(OC)c4)c3C[C@H]2CN1C(=O)c1ccccc1` showed a z-score of 1.44.
`[N-]=[N+]=NCc1ccccc1C[C@]1(C(N)=O)COC(c2ccc(OCCCO)cc2)=N1` showed a z-score of 0.564.
Work on `C=C(COC)C(=O)CC[C@@H](OC(C)=O)c1ccc(CO)o1` yielded a z-score of -0.57.
`O=C1c2ccccc2[C@](Cc2ccccc2I)(C(=O)NCCN2CCOCC2)[C@H](c2ccc(CO)cc2)N1Cc1ccccc1Cl` showed a z-score of 1.87.
In the case of `COCCCNC(=O)[C@]1(CCC(=O)OC(C)(C)C)N=C(c2ccc(OCCCO)cc2)O[C@@H]1c1ccccc1CN=[N+]=[N-]`, the z-score was -0.627.
`C=CCNC(=O)[C@@H]1[C@H]2C(=O)O[C@H](c3ccccc3)[C@H](c3ccccc3)N2[C@H](c2ccc(OCCO)cc2)[C@@]12C(=O)Nc1ccc(C#CCC(C(=O)OC)C(=O)OC)cc12` gave a z-score of -0.21.
In the case of `COc1cc2c(cc1OC)CN(C(=O)[C@@H]1[C@H]3C(=O)O[C@H](c4ccccc4)[C@H](c4ccccc4)N3[C@H](c3ccccc3OCCO)[C@@]13C(=O)Nc1ccc(C#CCCO)cc13)CC2`, the z-score was -0.426.
Compound `C=CCC(OC(C)=O)[C@@H]1[C@@H](N(Cc2cc3ccccc3o2)C(=O)c2cccc3ccccc23)c2cc(OCCCO)ccc2N1C(=O)c1ccc(-c2ccccc2)cc1` (stereo partly specified) has a z-score of 0.461.
Compound `COC(=O)[C@@]1(Cc2ccc(F)cc2)[C@H]2c3cc(C(=O)N4CCCC4)n(CCCNc4ncc(C(F)(F)F)cc4Cl)c3C[C@H]2CN1C(=O)c1ccccc1` has a z-score of 0.742.
`CC(C)N1C(=O)c2ccccc2[C@](C)(C(=O)NCCN2CCOCC2)[C@@H]1c1ccc(CO)cc1` gave a z-score of -0.662.
Compound `CC(C)C(=C=CC[C@@H](O)c1ccc(OCCO)cc1)C[C@@H](O)c1ccccn1` has a z-score of -0.306.
Compound `CO[C@H]1O[C@H](CO)[C@@H](OC(=O)Nc2ccc(Oc3ccccc3)cc2)[C@H](OC(=O)Nc2ccc3c(c2)OCO3)[C@H]1OC(=O)Nc1ccc2c(c1)OCO2` has a z-score of -0.249.
`C=CCOC(=O)[C@H]1[C@@H]2C(=O)O[C@@H](c3ccccc3)[C@@H](c3ccccc3)N2[C@@H](c2ccc(OCCOC(=O)[C@@H]3C[C@@H]4C(=O)N[C@@H](CC(C)C)C(=O)N4[C@@H]3c3ccc(O)cc3)cc2)[C@]12C(=O)Nc1ccccc12` gave a z-score of -1.56.
Work on `O=C(c1ccccc1)N1C(=O)[C@]2(COC(c3ccc(OCCCO)cc3)=N2)Cc2ccccc21` yielded a z-score of -0.345.
In the case of `CCCc1cc2c(n1Cc1cc(F)cc(F)c1)C(C)C1CN(C(=O)c3ccccc3)C(C)(C(=O)OC)C21` (stereo unspecified), the z-score was 1.24.
`O=C(c1ccccc1)N1C(=O)[C@@]2(Cc3ccccc31)N=C(c1ccc(OCCCO)cc1)O[C@H]2c1ccccc1` showed a z-score of -1.02.
`CO[C@H]1O[C@H](CO)[C@@H](OC(=O)Nc2ccccc2)[C@H](OC(=O)Nc2ccccc2)[C@@H]1OC(=O)Nc1ccccc1` showed a z-score of -0.115.
In the case of `COc1ccc(CCNC(=O)[C@@]2(Sc3ccc(C)cc3)CC(=O)N(C3Cc4ccccc4C3)[C@@H]2c2ccc(CO)cc2I)cc1`, the z-score was 1.43.
`CCCCCN1CC=CC23O[C@@H]4C=CCCOC(=O)C4[C@H]2C(=O)N(CCCCCO)[C@@H]3C1=O` (stereo partly specified) gave a z-score of 1.4.
`COc1cc2c(cc1OC)CN(C(=O)[C@H]1[C@@H]3C(=O)O[C@@H](c4ccccc4)[C@@H](c4ccccc4)N3[C@@H](c3ccc(O)cc3)[C@]13C(=O)Nc1ccc(C#CCCO)cc13)CC2` gave a z-score of -0.824.
Work on `CN1C=C(C(=O)OCCS(C)(=O)=O)C(C(=O)OCCS(C)(=O)=O)=CC(c2ccc(CO)cc2)=CC1C1CC1` (stereo unspecified) yielded a z-score of 1.48.
With `C=C[C@H](CO[Si](CC)(CC)CC)N(Cc1ccc(OC(C)=O)c(OC)c1)S(=O)(=O)c1ccc(Br)cc1` the z-score was -0.202.
`C[N+](C)(C)CCCCCCNC(=O)[C@@H]1C[C@@H]2C(=O)N[C@@H](Cc3ccccc3)C(=O)N2[C@@H]1c1cccc(OCCO)c1` gave a z-score of 0.435.
Work on `NC(=O)[C@@H]1[C@H]2C(=O)O[C@H](c3ccccc3)[C@H](c3ccccc3)N2[C@H](c2ccc(O)cc2)[C@@]12C(=O)Nc1ccccc12` yielded a z-score of -1.11.
For `C=C(CCCC)/C(=C/C[C@@H](OC(C)=O)c1ccc(OCCO)cc1)c1cnc2ccccc2c1`, the z-score was 1.49.
